Laboratory results as given in the supplement of paper PMC4466236.
In all, about 33,000 sequences were measured (“E-score (dimensionless, -0.5 to 0.5)”: median about -0.058, highest 2% from about 0.35 on). The sample as a whole holds a higher share of the highest values than the screen did.

The sequences below were run on MvaT (assay: PBM 8-mer E-score (mean of HK and ME arrays) (E-score (dimensionless, -0.5 to 0.5)); higher = stronger relative binding preference).
In short: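 Full-length P. aeruginosa MvaT carrying an N-terminal glutathione S-transferase tag was tested by protein binding microarray following a previously described protocol. Two universal double-stranded 60-mer arrays, ME and HK, were used, each with a constant 25-mer primer region and a variable 35-mer region covering all 8-mers. The rank-based E-score is the mean of the two arrays, parsed with a custom script. Its range runs from -0.5 to 0.5 for each 8-mer.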

Row | Sequence | PBM 8-mer E-score
1 | AAGTTTAC | 0.157
2 | ATTAAATG | 0.373
3 | ATAATATA | 0.475
4 | ATTTAACC | 0.195
5 | ATAATACC | 0.333
6 | AGGAACCT | -0.139
7 | CAAAGATC | -0.0152
8 | CAACGGCG | -0.221
9 | TATACAAA | 0.392
10 | CTTGGACA | -0.17
11 | TATGGACA | 0.0866
12 | ATATCTAG | 0.252
13 | TATCTACA | 0.17
14 | TCACGCAA | -0.124
15 | ATGTCAAC | 0.0323
16 | AGCGGGAT | -0.138
17 | AAGAAATT | 0.26
18 | CATTATTC | 0.363
19 | CCATATTC | 0.161
20 | CTCTATAA | 0.081
21 | AACCGAAG | 0.0622
22 | CATCTCCG | -0.186
23 | AATAAAGT | 0.372
24 | CGTATACA | 0.17
25 | GACCTTGA | -0.138

Row | Sequence | PBM 8-mer E-score
26 | AATACACG | 0.159
27 | CCCACACC | 0.0355
28 | CTTGAACA | -0.0207
29 | ATAATGCA | 0.36
30 | ATAATATC | 0.437
31 | AATAACCC | 0.226
32 | ACCTGTCG | -0.277
33 | ACAATTTA | 0.353
34 | AGTTTTAT | 0.351
35 | GGGCCACC | -0.382
36 | AAAACAAC | 0.282
37 | ATATAGAA | 0.366
38 | CGGTCCGA | -0.24
39 | AATAACCT | 0.228
40 | ATCATCGG | -0.0977
41 | ATATAACC | 0.37
42 | AAATTATA | 0.45
43 | ACTATTTA | 0.345
44 | CAATTTGG | 0.0733
45 | AATAAGTG | 0.254
46 | TATATTGA | 0.387
47 | CGTATAAG | 0.147
48 | CATTACGA | 0.0396
49 | AGGCTTAC | -0.247
50 | ATGGAGAC | -0.0433

Row | Sequence | PBM 8-mer E-score
51 | TAAATTTA | 0.414
52 | AAACTATA | 0.334
53 | GAGCAGGC | -0.379
54 | GTAATTTA | 0.388
55 | ATAACAAG | 0.283
56 | ATTAATTC | 0.415
57 | CATTTTCG | 0.126
58 | TAATTCTA | 0.278
59 | CCTTTATA | 0.193
60 | CAATACTC | 0.106
61 | TCCATCAA | -0.032
62 | AACATCCC | 2.53e-05
63 | AATATCAT | 0.294
64 | CATTGTTA | 0.157
65 | CTTTTGGC | -0.0767
66 | GATAATCA | 0.176
67 | AAAGACGT | 0.0386
68 | CAGCCCTG | -0.254
69 | GGATATTA | 0.332
70 | CAGGGTCG | -0.317
71 | ATAACTGG | 0.213
72 | GAATTTTA | 0.254
73 | CCCGGCGA | -0.269
74 | CTTTATTA | 0.402
75 | ATGATATA | 0.262

Row | Sequence | PBM 8-mer E-score
76 | ATAAGTAT | 0.356
77 | GCATCGGA | -0.11
78 | GCTGCCCA | -0.142
79 | AAATACAA | 0.33
80 | AACATTAT | 0.34
81 | CGCCCCTC | -0.202
82 | AGGTGACT | -0.173
83 | AATTAGTA | 0.384
84 | TCCGTCAA | -0.111
85 | GATTCAGA | -0.0136
86 | CGGAGACA | 0.0514
87 | AGTCCGTC | -0.103
88 | CTATAAAA | 0.171
89 | GTTGGGGA | -0.0857
90 | CTCACCAC | -0.026
91 | AGGGGAGA | -0.145
92 | CTTTAAAG | 0.25
93 | ATGATCAA | 0.176
94 | ACTGTAAC | 0.246
95 | CGGTTATA | 0.224
96 | AATAATAT | 0.453
97 | AGCCTATA | 0.179
98 | CATTGTGG | -0.0595
99 | ACTACGCG | -0.0273
100 | CATAAATA | 0.358

Row | Sequence | PBM 8-mer E-score
101 | TAGTAACA | 0.274
102 | ACTAACTG | 0.191
103 | AACATGTT | 0.295
104 | AATTGCAA | 0.179
105 | AGCTATAT | 0.328
106 | TCGTTAAA | 0.156
107 | GTATAGTA | 0.233
108 | ATTATTTG | 0.351
109 | AGGATAAA | 0.22
110 | AATGATTC | 0.144
111 | CGCTGTAC | -0.228
112 | CCACCCTA | 0.0237
113 | ACCACATC | -0.0359
114 | GATAGGAA | -0.0142
115 | CTGGCAAC | 0.0118
116 | CTTAAACA | 0.156
117 | CAATATGA | 0.244
118 | AAAAAAAA | 0.271
119 | AGCATATC | -0.0071
120 | TCTTATAA | 0.369
121 | ACTGAAAG | -0.0474
122 | CCATCTGA | -0.117
123 | CGCCCAAC | -0.0513
124 | ACATATAC | 0.287
125 | AAATTTAT | 0.384

Row | Sequence | PBM 8-mer E-score
126 | GTTTAAAA | 0.293
127 | AAGTTCAA | 0.398
128 | ACAGGTTG | -0.21
129 | CTAATTTC | 0.0429
130 | ATGTCAGC | -0.039
131 | CTACCCAC | -0.0554
132 | CATTAATA | 0.369
133 | TACTATAA | 0.387
134 | AACAATAC | 0.254
135 | AAATATGT | 0.348
136 | CACATAAG | 0.122
137 | GAATTACA | 0.175
138 | AACCTCCC | -0.253
139 | CTAAGTTC | 0.232
140 | ATGCTCTA | -0.124
141 | AAATAGTT | 0.351
142 | CCATTAAA | 0.329
143 | CACATACA | 0.242
144 | TTTTAAAA | 0.409
145 | ACATTTAG | 0.177
146 | CAATATTA | 0.373
147 | ATTGCACG | 0.182
148 | AGAGCGCG | -0.146
149 | ATTAAAAC | 0.301
150 | CGTTATAC | 0.21

Row | Sequence | PBM 8-mer E-score
151 | GCTATAAC | 0.13
152 | TCATTAAA | 0.228
153 | ACGATTAT | 0.245
154 | AAGTTAAC | 0.379
155 | GTTTATGA | 0.208
156 | AACTTAAT | 0.381
157 | GGTATACA | 0.201
158 | ATTAAAAT | 0.29
159 | ATTTGTTG | 0.172
160 | AATAATTA | 0.463
161 | AACGCGTG | -0.0417
162 | AAAACATT | 0.225
163 | TACGAGGA | -0.05
164 | AATTTTAA | 0.321
165 | ATATTAGA | 0.407
166 | GAAGTATA | 0.263
167 | CATTAGTA | 0.191
168 | AGAATAGG | -0.0847
169 | AGAATAAC | 0.232
170 | CAATGAGA | -0.0714
171 | AACCCGTC | -0.0101
172 | CATAATCA | 0.227
